Compound activity as filed in PubChem BioAssay.
In the library only some 11% were active in any assay of this set; here they are far more common.
HP1b binding inh – inhibitors of HP1-beta chromodomain binding to methylated histone tails; 390,000 compounds, 0.56% hits; Potency, µM (doses to about 114 µM), hits mostly inhibitors; P83916; AlphaScreen HP1-beta / biotin-H3K9me3 peptide binding; AID 540317; further: nearly all actives have a fitted effect of over 70% in size
Target sequence (P83916 whole entry, looked up): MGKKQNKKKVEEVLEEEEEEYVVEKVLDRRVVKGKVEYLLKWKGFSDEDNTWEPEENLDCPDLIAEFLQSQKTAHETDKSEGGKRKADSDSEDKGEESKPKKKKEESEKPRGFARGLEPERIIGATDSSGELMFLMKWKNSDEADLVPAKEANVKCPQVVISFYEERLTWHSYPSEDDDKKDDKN
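AlphaScreen: HP1-beta (50 nM) preformed 30 min with biotin-H3(1-18)K9me3 peptide (50 nM) in PBS pH 7.4, 0.01% Tween-20. Compound added for 30 min at RT, then streptavidin donor/nickel chelate acceptor beads (10 ug/mL) for 30 min.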
L3MBTL1 block – blocks human L3MBTL1; Potency, µM (highest dose often 57.1 µM), hits mostly inhibitors; 230,000 compounds, 0.66% hits; AlphaScreen L3MBTL1–H3K9me1 peptide binding; further: nearly all actives have a fitted effect of over 60% in size
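Displacement of a biotinylated histone H3(1-15) peptide monomethylated at Lys9 (75 nM) from L3MBTL1 (50 nM) was measured by AlphaScreen after a 30 min room-temperature compound incubation; cefsulodin titration served as intraplate control.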
JMJD2A Tudor inh – blocks the human JMJD2A Tudor domain; O75164; AlphaScreen JMJD2A-Tudor / H3K4me3 peptide binding; Potency, µM (doses to about 114 µM), most hits filed as inhibitors; 390,000 compounds, 4.4% hits; further: nearly all actives have a fitted effect of over 50% in size
G9a inh – G9a (human) methyltransferase inhibition; Q96KQ7; G9a H3K9 monomethylation, AlphaScreen, 2 h; Potency, µM (top dose mostly 102 µM), actives largely listed as inhibitors; 350,000 compounds, 8.8% hits; AID 504332; further: nearly all actives have a fitted effect of over 75% in size
Target sequence (Q96KQ7 913-1193 limits assumed): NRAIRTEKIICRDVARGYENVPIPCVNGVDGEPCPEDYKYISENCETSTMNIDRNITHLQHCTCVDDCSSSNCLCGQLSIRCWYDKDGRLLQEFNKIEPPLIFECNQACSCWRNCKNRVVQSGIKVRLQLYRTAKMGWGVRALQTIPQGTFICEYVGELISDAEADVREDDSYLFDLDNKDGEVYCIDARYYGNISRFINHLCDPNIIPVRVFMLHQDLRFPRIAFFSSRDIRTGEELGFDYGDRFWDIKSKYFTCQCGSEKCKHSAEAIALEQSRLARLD
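AlphaScreen detection with an anti-monomethyl H3K9 antibody quantified product after a 2 h room-temperature reaction containing 500 nM biotinylated H3K9 peptide, 20 µM SAM and 20 nM enzyme, which had been preincubated 15 min with compound.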
BAZ2B block – inhibitors of human BAZ2B bromodomain | AlphaScreen BAZ2B-H3K14Ac peptide displacement | Potency, µM (highest dose often 114 µM), usual class: inhibitors | 360,000 compounds, 4.4% hits | AID 504333; further: nearly all actives have a fitted effect of over 60% in size
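AlphaScreen luminescence quantifies BAZ2B engagement of H3K14Ac peptide; the protein and biotinylated peptide are both at 50 nM final, buffer PBS pH 7.4 with 0.01% Tween-20, all steps at room temperature.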
Hits are given with their value; n = inactive; u = inconclusive; x = not tested or not shown; [ ] = dose if it differs, or a comment. The call rests on the fitted dose curve; in most records, active means well fitted inhibition curve with a large enough effect; inconclusive means small, poorly fitted or top-dose-only effect; inactive means no such curve, though single readings can be large or run the other way.

SMILES	HP1b binding inh	L3MBTL1 block	JMJD2A Tudor inh	G9a inh	BAZ2B block
Fc1cnc(N2CCN(c3ccccc3)CC2)nc1N1CCN(c2ccccc2)CC1	n	n	n	50.1µM	u
CC12CCC=CC1C(c1ccc3ccccc3c1)N(Cc1ccccc1)C2=O (configuration not stated)	n	x	n	x	x
Cc1[nH]n(-c2ccccc2)c(=O)c1N=Nc1c(Cl)cccc1Cl	n	n	n	22.4µM	u
NCCCC[C@H]1NC(=O)[C@H](CCC(=O)O)NC(=O)c2cc([N+](=O)[O-])cc(I)c2OCC[C@@H](C(N)=O)NC1=O	n	n	50µM	25µM	n
OC1CC(c2ccco2)NC2(CCCCC2)C1 (configuration not stated)	n	n	7.9µM	8.9µM	u
CC(C)(C)c1ccc(/C=N/N2C(=O)CSC2=S)cc1	n	x	n	u	u
CC(C)COC(=O)CNc1n[nH]c(=S)[nH]c1=O	n	x	50µM	n[12.7 µM]	n
Cc1nc2ccccn2c1CN(C)C(=O)C1CCC(=O)N(CCc2cccc(F)c2)C1 (configuration not stated)	n	x	n	n	n
CC(C)(CN1CCCC1)NS(=O)(=O)c1ccc(Cl)cc1	n	x	n	n[12.7 µM]	n
COc1ccc(Cl)cc1NC(=O)c1cnc(N2CCCCC2)c2ccccc12	n	x	n	n	n
CCOC(=O)c1[nH]c2ccccc2c1NC(=S)Nc1cccc(C)c1C	n	n	u	45µM	u
COCCNC(=O)Cn1cc(C(=S)N2CCOCC2)c2ccccc21	n	n	n	35µM	n
O=C(Nc1ccc2c(c1)CCCN2C(=O)c1cccs1)c1cccc(C(F)(F)F)c1	n	x	n	n[12.7 µM]	n
O=C(C[n+]1ccccc1)N/N=C/c1ccc(Cl)c(Cl)c1	n	x	22.4µM	n	50.1µM
CCn1c(C)[n+](CCOCC[n+]2c(C)n(CC)c3cc(Cl)c(Cl)cc32)c2cc(Cl)c(Cl)cc21	n	x	22µM	u	n
COc1ccccc1Nc1nc(N)nc(CN2CCC(C)CC2)n1	n	x	u	n	n
C=CCOC(=O)Nc1ccc(Cl)cc1NC(=O)OCC=C	n	x	n	n[12.7 µM]	n
COc1cc(-c2n[nH]c(=S)n2-c2cc(C(F)(F)F)ccc2Cl)cc(OC)c1OC	n	n	n	u	n
COc1ccc(C(=O)NC(=S)NCc2cccnc2)cc1Br	n	n[11.4 µM]	n	n	u
Cc1ccc(-n2nc3ccc(N)cc3n2)cc1Cl	n	x	n	44.7µM	u
O=c1nc(Nc2ccc([N+](=O)[O-])cc2)[nH]c(=O)[nH]1	n	x	n	n	n
Nc1cc(=O)[nH]c(SCC(=O)N2N=C(c3ccc(Cl)cc3)CC2c2ccco2)n1 (configuration not stated)	n	n	n	u	u
Cn1cc(P(=O)(c2ccccc2)c2ccccc2)c2ccccc21	x	x	n	x	x
CC(C)C[C@@H](CN)NC(=O)c1nc[nH]c1C(=O)N[C@@H](C)C(=O)CNC[C@H](CC(C)C)NC(=O)c1nc[nH]c1C(=O)N[C@@H](Cc1ccccc1)C(=O)O	n	x	79µM	x	x
Cc1nc2sc(C(c3ccc(Cl)cc3)N3CCN(C(=O)c4ccco4)CC3)c(O)n2n1 (configuration not stated)	n	n	n	n	n
SMILES	HP1b binding inh	L3MBTL1 block	JMJD2A Tudor inh	G9a inh	BAZ2B block
O=C(O)c1cccc(NC(=S)NC(=O)c2ccc(-c3ccc(Cl)cc3)o2)c1	n	x	u	44.7µM	u
CCC(C)c1ccccc1OCCOCCN1CCCC1 (configuration not stated)	u	n	2.5µM	13µM	u
CCN1CCN(c2c(/C=C3\SC(=S)N(Cc4ccco4)C3=O)c(C)c(C#N)c(=O)n2C)CC1	n	x	u	22µM	n
CCC1N=C(SC)NC(C)=C1C(=O)c1ccccc1 (configuration not stated)	n	x	n	4µM	n
CCCCC(=O)NC(c1ccccc1OC)c1ccc2cccnc2c1O (configuration not stated)	n	x	n[11.4 µM]	n	u
O=C1CCC(=O)N1OCCCOc1ccc(Br)cc1Cl	n	n	n	n	n
O=C(CN1CCN(c2ccccc2)CC1)c1ccc2cc[nH]c2c1	n	x	n	11µM	n
CCc1ccc(-c2nc(SCC(=O)NC3CCS(=O)(=O)C3)n[nH]2)cc1 (configuration not stated)	n	n	n	n[0.501 µM]	n
COc1ccccc1Nc1nc2c(S(=O)(=O)c3ccc(C(C)C)cc3)nnn2c2ccsc12	n	x	n	n	n
CCOC(=O)c1cc(N)cc([N+](=O)[O-])c1	n	n	n	u	n
CC(C)CC(=O)/C(=C\c1ccc(Cl)cc1Cl)n1cncn1	n	n	n	79µM	n
CC(C)OCCCNC(=O)CN1C(=O)c2cccnc2Sc2ccccc21	n	x	n	n	n
O=C(c1cc(-c2ccncc2)nc2ccc(Cl)cc12)N1CCN(Cc2ccc3c(c2)OCO3)CC1	n	n	u	u	39.8µM
Cn1c2ccccc2c(=O)c2ccc(C#CC3(O)CCCCC3)cc21	n	n	n	79µM	n
Cc1ccc2c(c1)c(=O)c1ccccc1n2CCCC(=O)Nc1cc(Cl)ccc1C	n	x	n	n	n
CN(C)c1ccc(CNC(=O)C2COc3ccccc3C2)cc1 (configuration not stated)	n	x	n	u	n
COc1ccc(N2C(=O)CSC2c2cccs2)cc1 (configuration not stated)	n	n	n	50.1µM	n
COc1ccc(NC(=O)Cn2c(=O)oc3cc(S(=O)(=O)NCc4ccccc4)ccc32)c(OC)c1	n	x	n	n	n
CC1(C)Cc2cccc(OCC(O)CN3CCN(c4ccccn4)CC3)c2O1 (configuration not stated)	n	n	n	n	n
COc1ccccc1-c1sc2ccccc2c1-c1ccc(OCCN2CCOCC2)cc1	n	n	50µM	x	x
CC(C)C[C@@H](CNCC(=O)[C@H](CC(C)C)NC(=O)c1[nH]cnc1C(=O)N[C@@H](C)CN)NC(=O)c1nc[nH]c1C(=O)N[C@@H](C)C(=O)O	n	x	n	x	x
COc1nccnc1NS(=O)(=O)c1ccc(NCc2cc(Br)ccc2O)cc1	u	x	n	44.7µM	u
COc1ccc2nc(NC(=O)C3CCN(S(=O)(=O)c4cccs4)CC3)sc2c1	n	x	100µM	n	n
O=C(Nc1ccccc1)[C@@H]1[C@@H]2C(=O)N(c3ccc(F)cc3)C(=O)[C@@H]2[C@H]2C=CC=NN21	n	n	n	x	n
NCc1c(O)ccc2ccccc12	x	n	x	7.9µM	n
SMILES	HP1b binding inh	L3MBTL1 block	JMJD2A Tudor inh	G9a inh	BAZ2B block
CCCC(=O)Nc1nc(C)c(-c2csc(Nc3ccccc3OC)n2)s1	n	n	u	u	u
O=C(O)c1ccc(S(=O)(=O)c2ccc([N+](=O)[O-])cc2[N+](=O)[O-])cc1	n	x	n	25.1µM	n
COC(=O)c1sccc1NC(=S)Nc1cc(C)ccc1OC	n	x	u	50µM	x
Cc1ccc(-n2ncc3c(=O)[nH]c(SCC(=O)N4CCOCC4)nc32)cc1	n	n	n	n	n
CCSc1ncc(Cl)c(C(=O)N(Cc2ccccc2)c2ccc(OC)cc2)n1	n	x	n	n	n
Cc1ccc(OCC(=O)N(Cc2ccco2)Cc2ccco2)cc1	n	x	n	n	n
CCN(CC)S(=O)(=O)c1cccc(NC(=O)CSc2nnc(N)s2)c1	n	n	n	18µM	n
CCc1ccc(-n2nc(CO)c(C(=O)NCc3ccccn3)n2)cc1	n	x	n	u	n
O=C(O)c1ccccc1C(=O)NCc1ccc2c(c1)OCO2	u	x	31.6µM	n	n
